Test results as given in PubChem BioAssay (NCATS).
Records with an inconclusive call do not appear. Calls of active or inactive are those of the source. Unless noted, calls follow the shape of the dose curve; as a rule, active = well fitted curve in the direction sought with a large enough effect; inconclusive = small, poorly fitted or top-dose-only effect, or another doubt; inactive = no such curve, though single readings can be large; an effect the other way counts as inactive or inconclusive.

Assays:
[1] = target: Alpha-galactosidase A (Homo sapiens) (UniProt P06280); experiment: Counterscreen for Glucocerebrosidase Inhibitors: qHTS Assay for Human alpha-Galactosidase at pH 4.5 (AID 992)
Outline: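 Enzyme at 2 nM final was combined with compound (0.7 nM to 77 uM) and 80 uM 4-methylumbelliferyl alpha-D-galactopyranoside in 50 mM citric acid, 0.005% Tween-20, pH 4.5. After 20 min at room temperature, fluorescence was read (Ex 365/Em 440 nm); AC50 came from Hill fits.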

[2] = target: alpha-glucosidase (Oryza sativa, rice) (UniProt Q653V4); experiment: Counterscreen for Glucocerebrosidase Inhibitors: qHTS Assay for Rice alpha-Glucosidase at pH 5.0 (AID 997)
Outline: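 Rice alpha-glucosidase (4 nM final) with 400 uM 4-methylumbelliferyl-alpha-D-glucopyranoside in citrate buffer pH 5.0, 20 min at room temperature, stopped at pH 10; fluorescence 365/440 nm, compounds 0.7 nM–77 uM, AC50 from Hill fits.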

[3] = Counterscreen for APE1 Inhibitors: Fluorescent Dye Displacement Validation Assay (AID 1707)
Outline: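 Thiazole Orange displacement from dsDNA: 250 nM ThO with 50 nM TAMRA-labelled abasic-site (tetrahydrofuran) duplex in 50 mM Tris-HCl pH7.5, 50mM NaCl, 2 mM MgCl2, 0.01% Tween-20. Loss of endpoint fluorescence (ex 480 nm, em 540 nm) flags DNA binders.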

[4] = target: Endonuclease 4 (Escherichia coli (strain K12)) (UniProt P0A6C1); experiment: Counterscreen for APE1 Inhibitors: qHTS Validation Assay for Inhibitors of Endonuclease IV (AID 1708)
Outline: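 E. coli EndoIV at 2 nM final, preincubated 15 min at room temperature with compound, then 50 nM TAMRA/BHQ-2 THF abasic-site duplex added. Buffer: 50 mM Tris-HCl pH 7.5, 50 mM NaCl, 2 mM MgCl2, 1 mM DTT, 0.01% Tween-20. Kinetic fluorescence increase, third minus first read.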

[5] = qHTS for differential inhibitors of proliferation of Plasmodium falciparum line 7G8 (AID 1815);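 also: parasite growth measured after three days of incubation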; also: potency is read from the fitted curve at half-maximal effect
[6] = qHTS for differential inhibitors of proliferation of Plasmodium falciparum line GB4 (AID 1816); conditions: Potency: Plasmodium falciparum GB4 proliferation inhibition;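 also: parasite growth measured after 72 h incubation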; also: potency is read from the fitted curve at half-maximal effect
[7] = qHTS for differential inhibitors of proliferation of Plasmodium falciparum line 3D7 (AID 1876); also: potency is read from the fitted curve at half-maximal effect
[8] = qHTS for differential inhibitors of proliferation of Plasmodium falciparum line D10 (AID 1877);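 also: parasites grown with compound for 72 h before DNA staining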; also: potency is read from the fitted curve at half-maximal effect
[9] = qHTS for differential inhibitors of proliferation of Plasmodium falciparum line Dd2 (AID 1882); conditions: Potency: Plasmodium falciparum Dd2 proliferation inhibition; also: nearly all actives have a fitted effect of over 65% in size; also: potency is read from the fitted curve at half-maximal effect
Outline: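 Dd2-infected erythrocytes (0.3% parasitemia, 2.5% hematocrit final) incubated with compound 72 h at 37 C, 5% CO2; lysed with saponin/Triton buffer containing SYBR Green I, incubated overnight in the dark, then read by fluorescence (485/535 nm). Normalized to 0.29 uM artemisinin and DMSO.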

[10] = qHTS for differential inhibitors of proliferation of Plasmodium falciparum line W2 (AID 1883); conditions: Potency: Plasmodium falciparum W2 proliferation inhibition;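 also: parasites grown with compound for 72 h before lysis and staining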; also: potency is read from the fitted curve at half-maximal effect
[11] = qHTS for differential inhibitors of proliferation of Plasmodium falciparum line HB3 (AID 1886); conditions: Potency: Plasmodium falciparum HB3 proliferation inhibition;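 also: parasites grown with compound for 72 h before SYBR Green readout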; also: potency is read from the fitted curve at half-maximal effect
[12] = Cell Viability - LYMP2-022 (AID 987); also: nearly all actives have a fitted effect of over 55% in size
Outline: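 LYMP2-022 lymphoblastoid cells (2500/well, complete medium) were treated with compounds for 24 hours at 37 C; intracellular ATP was then read by CellTiter-Glo luminescence after 30 min at room temperature. AC50 values were derived from Hill-equation fits.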

[13] = Cell Viability - LYMP2-024 (AID 988); also: nearly all actives have a fitted effect of over 60% in size
Outline: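 Human lymphoblastoid LYMP2-024 cells (2500/well) rested 5 hr, then treated with compound for 24 hr at 37 C in complete medium. Viability was measured as intracellular ATP by CellTiter-Glo luminescence. AC50 values came from Hill-equation fits.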

[14] = Cell Viability - LYMP2-026 (AID 989); also: nearly all actives have a fitted effect of over 50% in size
Outline: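 Human lymphoblastoid LYMP2-026 cells, 2500/well, exposed to compound 24 h at 37 C in complete medium. Viability as intracellular ATP by CellTiter-Glo luminescence; AC50 from Hill fits of qHTS concentration-response.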

[15] = Cell Viability - LYMP1-002 - Assay at 24 hr (AID 993)
Outline: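 Human lymphoblastoid LYMP1-002 cells (2500/well) treated 24 h at 37 °C; viability as intracellular ATP by CellTiter-Glo luminescence. Tetraoctylammonium bromide as positive control; AC50 from Hill-equation fits of qHTS concentration-response.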

[16] = Cell Viability - LYMP1-002 - Assay at 40 hr (AID 994); also: nearly all actives have a fitted effect of over 60% in size
Outline: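 LYMP1-002 human lymphoblastoid cells (2500/well, complete medium) were treated with compounds for 40 hr at 37 C. Intracellular ATP was measured by CellTiter-Glo luminescence, and AC50 values came from Hill-equation fits of concentration-response data; tetraoctylammonium bromide was the positive control.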

[17] = target: DNA repair nuclease/redox regulator APEX1 (Homo sapiens) (UniProt P27695); experiment: qHTS Validation Assay for Inhibitors of the Human Apurinic/apyrimidinic Endonuclease 1 (APE1) (AID 1705;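 also: TAMRA fluorescence gain over two minutes as APE1 cuts a quenched THF abasic duplex; series mostly up to about 57 µM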)
Outline: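 Human APE1 was preincubated with compound for 15 min at room temperature, then 50 nM (final) THF-abasic double-stranded DNA substrate bearing 5'-TAMRA and 3'-BHQ-2 was added. Incision-driven fluorescence rise (ex 525/em 598 nm) was read kinetically.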

[18] = qHTS Assay for Modulators of Human Peripheral Myelin Protein 22 (PMP22) Expression/Activity (AID 1967; active = well fitted curve in the direction sought with a large enough effect in the signal ratio; the % refers to the signal ratio)
Outline: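 MSC80 mouse Schwann cells stably carrying Pmp22 promoter–green click beetle luciferase plus EF-alpha–red luciferase control were dosed for 24h at 37 °C. Dual-colour luminescence was filter-overlap corrected; %Activity came from green/red ratio versus untreated cells.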

Measured: Potency

Sequence of Alpha-galactosidase A (Homo sapiens) (P06280 whole entry, looked up): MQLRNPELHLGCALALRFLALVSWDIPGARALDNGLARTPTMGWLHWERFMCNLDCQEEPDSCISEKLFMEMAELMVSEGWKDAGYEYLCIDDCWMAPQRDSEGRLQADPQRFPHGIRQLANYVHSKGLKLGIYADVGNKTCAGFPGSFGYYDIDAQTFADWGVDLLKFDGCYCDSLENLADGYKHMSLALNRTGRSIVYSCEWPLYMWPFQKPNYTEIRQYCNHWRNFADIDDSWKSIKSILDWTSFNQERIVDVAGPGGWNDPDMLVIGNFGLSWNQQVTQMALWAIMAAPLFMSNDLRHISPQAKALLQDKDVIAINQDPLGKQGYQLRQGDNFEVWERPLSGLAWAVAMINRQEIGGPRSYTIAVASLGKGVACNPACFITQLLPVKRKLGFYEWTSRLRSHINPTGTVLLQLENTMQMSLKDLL
Sequence of DNA repair nuclease/redox regulator APEX1 (Homo sapiens) (P27695 whole entry, looked up): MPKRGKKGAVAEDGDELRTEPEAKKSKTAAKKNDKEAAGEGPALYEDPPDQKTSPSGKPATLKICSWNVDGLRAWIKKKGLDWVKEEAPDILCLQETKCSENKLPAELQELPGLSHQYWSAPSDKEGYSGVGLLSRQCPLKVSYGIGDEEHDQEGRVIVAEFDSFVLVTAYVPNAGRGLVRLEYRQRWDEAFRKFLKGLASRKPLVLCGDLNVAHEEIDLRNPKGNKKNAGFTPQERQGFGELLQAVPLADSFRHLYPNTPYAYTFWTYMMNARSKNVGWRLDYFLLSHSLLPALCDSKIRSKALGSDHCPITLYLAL

CN(C)C(=O)Oc1cccc([N+](C)(C)C)c1
not listed: [12] | [13] | [14] | [15] | [16] | [17] | [18]
inactive: all other assays above

NC(=Nc1ccccc1)Nc1ccccc1
inactive: [12] | [13] | [14] | [15] | [16]

NCCCNCCSP(=O)(O)O
not listed: [12] | [13] | [14] | [15] | [16] | [17] | [18]
inactive: all other assays above

Cc1nc2c([nH]1)c(=O)n(C)c(=O)n2Cc1ccco1
not listed: [4] | [12] | [13] | [14] | [15] | [16] | [18]
inactive: all other assays above

CNCCCN1c2ccccc2CCc2ccccc21
inactive: [1] | [2] | [17] | [3] | [4]

COCCCC/C(=N\OCCN)c1ccc(C(F)(F)F)cc1
active: [5] 10 µM | [6] 5.62 µM | [10] 2.24 µM
inactive: [17] | [3] | [4]

CCC(=O)c1ccc2c(c1)N(CCCN(C)C)c1ccccc1S2
active: [5] 8.91 µM | [6] 11.2 µM | [7] 10 µM | [8] 17.8 µM | [10] 5.01 µM | [11] 11.2 µM
inactive: [1] | [2] | [3]

c1cnc(N2CCN(Cc3ccc4c(c3)OCO4)CC2)nc1
inactive: [1] | [2] | [17] | [3] | [4] | [5] | [7] | [8] | [9] | [11]

CCCNC(C)C(=O)Nc1ccccc1C (configuration not stated)
inactive: [3] | [4] | [5] | [7] | [8] | [9] | [11]

CSc1ccc(C(=O)c2[nH]c(=O)[nH]c2C)cc1
inactive: [1] | [2] | [3] | [4] | [5] | [6] | [8] | [9] | [10]

O=C1CC2(CCCC2)CC(=O)N1CCCCN1CCN(c2ncccn2)CC1
inactive: [1] | [2] | [3] | [4] | [9] | [11]

Fc1ccc(C(c2ccc(F)cc2)N2CCN(C/C=C/c3ccccc3)CC2)cc1
active: [5] 3.98 µM | [6] 4.47 µM | [7] 12.6 µM | [8] 11.2 µM | [9] 12.6 µM | [10] 3.98 µM | [11] 10 µM
inactive: [17] | [3]

NS(=O)(=O)c1cc2c(cc1Cl)NC(C1CC3C=CC1C3)NS2(=O)=O (configuration not stated)
inactive: [3] | [4] | [5] | [6] | [7] | [8] | [9] | [10] | [11] | [18]

CN=C(NC#N)NCCSCc1nc[nH]c1C
not listed: [5] | [10] | [17] | [18]
inactive: all other assays above

Brc1c(NC2=NCCN2)ccc2nccnc12
inactive: [1] | [2] | [17] | [3] | [8] | [9]

NC(N)=N/N=C/c1c(Cl)cccc1Cl
inactive: [3] | [4]

COc1ccc([C@@H]2Sc3ccccc3N(CCN(C)C)C(=O)[C@@H]2OC(C)=O)cc1
inactive: [17] | [3] | [4] | [8]
active: [10] 7.08 µM

CN(C)C(=O)Oc1ccc[n+](C)c1
not listed: [4] | [12] | [13] | [14] | [15] | [16] | [18]
inactive: all other assays above

C[C@H](CS)C(=O)N1CCC[C@H]1C(=O)O
inactive: [1] | [2] | [17] | [3] | [5] | [6] | [7] | [8] | [10] | [11]
